# Reference: PubChem BioAssay (NCATS)
# The source made the active and inactive calls. Calls come from the whole dose curve; as a rule, active = well fitted curve in the direction sought with a large enough effect; inconclusive = small, poorly fitted or top-dose-only effect, or another doubt; inactive = no such curve, though single readings can be large or run the other way.
# Target: Methanococcus maripaludis chaperonin (MmCpn) (UniProt Q6LX38)
# Test: High-Throughput Screening for Modulators of Cytosolic Chaperonin Activity: MmCpn Primary Screen (AID 488978)
# Conditions: Purified MmCpn ATPase activity, ADP HTRF detection, 10 min; series mostly up to 76.9 µM
# Text: Chaperonins are key components of the cellular chaperone machinery. These large complexes consist of two stacked 7-9 membered rings, each containing a central cavity. Substrates are folded within the cavity in an ATP-dependent manner. TRiC is a complex of eight different, essential proteins. As each of the genes encoding the eight subunits is essential for cell viability and no protocol has been developed to overexpress this enzyme to high levels, several groups have turned to the archaeal homolog of TRiC from Methanococcus maripaludis (MmCpn) as a model system for the study of the type II chaperonin family.
# MmCpn was kindly provided by the laboratory of Judith Frydman.
# 1. Dispense 1.5 ul enzyme of either TriC at 100 nM or MmCpn at 50 nM final concentration.
# 2. Transfer 23 nl of compound to plate, incubate 5 min at RT.
# 3. 1.5 ul ATP at 30 uM at final concentration dispensed into plate.
# 4. Incubate for 10 minutes at 37C (MmCPN), 30C (TriC).
# 5. 3 ul of the Cisbio ADP Transcreener HTRF detection reagent prepared according to protocol dispensed into plate.
# 6. Incubate for 5 minutes.
# 7. Read using EnVision plate reader at Excitation = 320nm and Emission = 590nm, 665nm
# Methanococcus maripaludis chaperonin (MmCpn), sequence (Q6LX38 1-543): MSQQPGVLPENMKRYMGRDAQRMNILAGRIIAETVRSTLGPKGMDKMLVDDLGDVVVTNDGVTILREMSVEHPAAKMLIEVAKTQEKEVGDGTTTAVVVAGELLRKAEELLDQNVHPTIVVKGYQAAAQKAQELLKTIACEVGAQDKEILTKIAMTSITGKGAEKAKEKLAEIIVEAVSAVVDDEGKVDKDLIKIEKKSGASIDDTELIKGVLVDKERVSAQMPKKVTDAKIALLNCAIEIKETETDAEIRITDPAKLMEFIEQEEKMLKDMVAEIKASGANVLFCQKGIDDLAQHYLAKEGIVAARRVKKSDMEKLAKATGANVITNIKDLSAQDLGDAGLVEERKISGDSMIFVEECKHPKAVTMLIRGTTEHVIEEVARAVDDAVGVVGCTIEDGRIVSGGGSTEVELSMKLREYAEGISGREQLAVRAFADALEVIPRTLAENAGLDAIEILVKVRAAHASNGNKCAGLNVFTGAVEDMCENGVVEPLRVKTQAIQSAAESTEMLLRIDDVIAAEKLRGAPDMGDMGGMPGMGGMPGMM
row,SMILES,outcome
1,CCc1c(C(=O)NCCc2ccc(N3CCCCC3)cc2)[nH]c2ccc(Cl)cc12,inactive
2,CNc1ncnc2c1ncn2[C@@H]1O[C@H](CO)[C@@H](O)[C@H]1O,inactive
3,CCCCCCCCCCCCCCCCCC(=O)NCC(COP(=O)([O-])OCC[N+](C)(C)C)OCC (stereo not given),inactive
4,N[C@@H](CC(=O)O)C(=O)O,inactive
5,OC[C@H]1O[C@@H](n2cnc3c(NC4CCCCC4)ncnc32)[C@H](O)[C@@H]1O,inactive
6,C#C[C@]1(O)CC[C@H]2[C@@H]3CCC4=Cc5oncc5CC4(C)[C@H]3CCC21C (stereo not given in full),inactive
7,CCCN(CC1CC1)c1nc(C)nc(Nc2c(Cl)cc(Cl)cc2Cl)c1Cl,inactive
8,CNC(=O)[C@H]1O[C@@H](n2cnc3c(NCc4cccc(I)c4)ncnc32)[C@H](O)[C@@H]1O,inactive
9,COc1cccc(C(=O)NCCN2CCN(c3ccc(Cl)cc3)CC2)c1,inactive
10,c1cnc2c(c1)ccc1cccnc12,inactive
11,N#C/C(=C\c1ccc(-c2cc(Cl)ccc2Cl)o1)C(=O)Nc1cccc2ncccc12,inactive
12,O=C(O)CC1CC(c2ccccc2)=NO1 (stereo not given),inactive
13,CCCn1c(=O)c2[nH]c(-c3ccc(OCC(=O)NCCN)cc3)nc2n(CCC)c1=O,inactive
14,CC(C)NCC(O)COc1cccc2ccccc12 (stereo not given),inactive
15,O=C(O)CC[C@@H](C(=O)O)N1C(=O)c2ccccc2C1=O,inactive
16,Cc1ccc(C(=O)O[C@H](C(=O)O)[C@@H](OC(=O)c2ccc(C)cc2)C(=O)O)cc1 (tested in a mixture with another compound),inactive
17,CC(COc1ccc(/C=C/c2ccccc2)cc1)[N+](C)(C)C (stereo not given),inactive
18,Oc1ccc(C2CNCc3sccc32)cc1O (stereo not given),inactive
19,Cn1cc(C2=C(c3ccc(Cl)cc3Cl)C(=O)NC2=O)c2ccccc21,inactive
20,NCCCS(=O)(=O)O,inactive

row,SMILES,outcome
1,OC[C@H]1O[C@@H](n2cnc3c(Nc4ccccc4)ncnc32)[C@H](O)[C@@H]1O,inactive
2,Ic1ccc(N2CCN(Cc3c[nH]c4ncccc34)CC2)cc1,inactive
3,COc1cc(OC)c(/C=C2/C(=O)Nc3ccccc32)c(OC)c1,inactive
4,O=C(c1ccc(OCCCc2cnc[nH]2)cc1)C1CC1,inactive
5,CC(C)(C=O)Cc1cc(C(C)(C)C)c(O)c(C(C)(C)C)c1,inactive
6,O=C(O)CNC(=O)C(CS)Cc1ccccc1 (stereo not given),inactive
7,O=C1NC(=O)/C(=C/c2ccc(-c3ccc(F)cc3O)o2)S1,inactive
8,NCCCCC(=O)O,inactive
9,O=C(/C=C/c1ccc(O)cc1)c1ccc(O)cc1O,inactive
10,COc1ccccc1N1CCN(CCN(C(=O)c2ccc(I)cc2)c2ccccn2)CC1,inactive
11,C[N+](C)(CCCCCC[N+](C)(C)CCCN1C(=O)c2cccc3cccc(c23)C1=O)CCCN1C(=O)c2cccc3cccc(c23)C1=O,inactive
12,CCCCCCCCCCCCCCCC(=O)NCC(COP(=O)([O-])OCC[N+](C)(C)C)OCC (stereo not given),inactive
13,CC(=O)SCC[N+](C)(C)C,inactive
14,Oc1cc2c(cc1O)CN(C(=S)NCCc1ccc(Cl)cc1)CCC2,inactive
15,CCC1C(=O)OCC1Cc1cncn1C (stereo not given),inactive
16,O=C(c1ccc(Cl)cc1)N1CCN(c2ccc([N+](=O)[O-])c3ncccc23)CC1,inactive
17,NC(CCCP(=O)(O)O)C(=O)O (stereo not given),inactive
18,COc1cc2nc(N3CCN(C(=O)OCc4ccccc4)C(C(=O)NC(C)(C)C)C3)nc(N)c2cc1OC (stereo not given),inactive
19,CO/S(=N\S(=O)(=O)c1ccc(Cl)cc1)c1ccc([N+](=O)[O-])cc1 (stereo not given),inactive
20,O=C(O)[C@@H]1C[C@@H](C(=O)O)N1,inactive
